Only a selection was taken, and hits are over-represented in it overall.
ST2 IL33 inh: inhibitors of human ST2 (IL1RL1) binding to IL-33, primary screen, biochemical, AlphaLISA; inhibition, % for hits at 17 µM; actives 2.3% (n = 78,000); AlphaLISA ST2-Fc/biotin-IL-33 interaction, 1 h; Interleukin-1 receptor-like 1 (Homo sapiens), Q01638; in the data active = inhibition above about 30%
Target sequence (Q01638 whole entry, looked up): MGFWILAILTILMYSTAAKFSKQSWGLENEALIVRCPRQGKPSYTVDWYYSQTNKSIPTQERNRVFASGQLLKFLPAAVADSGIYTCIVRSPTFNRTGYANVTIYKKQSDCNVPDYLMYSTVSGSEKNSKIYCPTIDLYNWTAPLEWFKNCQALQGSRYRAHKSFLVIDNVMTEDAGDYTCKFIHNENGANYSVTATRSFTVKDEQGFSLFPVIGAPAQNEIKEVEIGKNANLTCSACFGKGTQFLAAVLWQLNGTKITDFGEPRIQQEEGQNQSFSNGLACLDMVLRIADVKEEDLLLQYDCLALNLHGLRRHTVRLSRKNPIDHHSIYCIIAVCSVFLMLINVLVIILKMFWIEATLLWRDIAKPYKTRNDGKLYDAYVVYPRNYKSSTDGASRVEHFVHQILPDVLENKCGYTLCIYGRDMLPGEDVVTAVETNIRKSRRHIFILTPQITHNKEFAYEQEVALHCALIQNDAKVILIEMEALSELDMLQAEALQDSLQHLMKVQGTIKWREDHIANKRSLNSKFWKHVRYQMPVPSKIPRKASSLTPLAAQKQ
* marks the source's active call; other numbers are inactive results; i = inactive; ! = repeats disagree.

SMILES | ST2 IL33 inh
Fc1ccc(-c2cc(C(F)(F)F)nc(NCc3ccco3)n2)cc1 | i
COc1cc(/C=C/c2c([N+](=O)[O-])c(=O)n(C)c(=O)n2C)ccc1OCc1ccccc1 | i
CN1CCN(CCCSc2ccc(Cl)cc2)CC1 | i
COCC1(C(=O)N2CCn3cccc3C2c2ccccn2)CCC1 (configuration not stated) | i
c1ccc(CCc2noc(CN3CCC(c4nc5ccccc5[nH]4)CC3)n2)cc1 | i
Cc1cc(C)c(OCC(=O)NCCc2ccccc2)c(C)c1 | i
COc1cccc(NC(=O)c2ccccc2-c2ccccc2C(=O)O)c1 | i
CC(C)Cc1cc(C(=O)Nc2sc3c(c2C(N)=O)CCCC3)no1 | i
CCn1c(/C=C/c2cccnc2)nc2ccccc2c1=O | 96%*
O=C(c1cccc2c1NC(c1ccc(Cl)cc1Cl)C1CC=CC21)N1CCCC1 (configuration not stated) | i
Oc1oc(-c2ccc(Cl)cc2)nc1C=Nc1ccccn1 | 33%*
COc1ccccc1-c1coc2cc(OC(C)C(=O)OC3CCCCC3)ccc2c1=O (configuration not stated) | i
Cc1nc2ccccc2c2c1C(=O)N(Cc1cccnc1)C2=O | i
CN(CCCCN1CCOCC1)c1nc2nonc2nc1N1CCCC1 | i
CCOC(=O)c1ccc(Nc2ncnc3nc[nH]c23)cc1 | 30%*
O=c1c2cnn(-c3ccccc3)c2ncn1Cc1ccc(Br)cc1 | i
Cc1cc(C(=O)NC2C3CC4CC(C3)CC2C4)ccc1[N+](=O)[O-] (configuration not stated) | i
COc1ccc(C=Nc2sc3c(c2C#N)CCCC3)cc1[N+](=O)[O-] | i
Clc1ccc(-c2cn3ccsc3n2)cc1 | i
Cc1ccc2c(c1)c(CNc1nccc(CCC(F)(F)F)n1)nn2C | i
COc1ccc(-c2n[nH]c(C)c2Oc2ccccc2)c(O)c1 | i
CCOc1ccc(-c2cn(-c3cc(C)cc(C)c3)c(=O)[nH]2)cc1Cl | i
CC(C)(C)c1ccc(C(=O)n2nnc3ccccc32)cc1 | i
COC(=O)c1cc(C(=O)OC)cc(-n2c(/C=C\c3ccc(F)cc3)nc3ccccc3c2=O)c1 | i
Cn1c(=NC(=O)c2ccc(S(=O)(=O)N3CCCCCC3)cc2)sc2ccccc21 | i
SMILES | ST2 IL33 inh
c1ccc(CN(Cc2nc(-c3ccccc3)no2)CC2CCC2)cc1 | i
CCNC(=O)O[C@@H]1CO[C@H]2[C@@H]1OC[C@@H]2NC(=S)Nc1cccc(C#N)c1 | 92%*
O=C1/C(=C\c2cccc([N+](=O)[O-])c2)N=C2CCCCCN12 | 36%*
Oc1ccc[n+](CCCCCC[n+]2cccc(O)c2)c1 | i
CCCSc1nc2c(c(=O)n1-c1ccc(F)cc1)SCC2 | i
NC(=O)CC(NC(=O)c1ccco1)C(=O)O (configuration not stated) | i
Cc1cc(NC(=O)c2cc(-c3ccc(Cl)c(Cl)c3)on2)no1 | i
CC(=O)c1cccc(N2CN=c3s/c(=C\c4cccnc4)c(=O)n3C2)c1 | i
Cc1ccccc1OCc1nc(C#N)c(NCc2ccc(F)cc2)o1 | 34%*
CCCS(=O)(=O)N1CCC(C(=O)NCCCN2CCCCC2CC)CC1 (configuration not stated) | i
Cc1nn(C)c(C)c1CCC(=O)N(C)Cc1cnn(-c2ccc(F)cc2)c1 | i
Cc1ccc(Cl)cc1N1CCN(CC(O)COc2ccc(F)cc2)CC1 (configuration not stated) | i
CCc1cc(=O)oc2cc(OCc3ccc(C(=O)OC)cc3)ccc12 | i
CCOc1ccc2c(-c3cccc([N+](=O)[O-])c3)cc(=O)oc2c1 | i
CC(=O)O/N=C(\c1cccc([N+](=O)[O-])c1)N1CCOCC1 | i
CNc1nc(-c2cc(NC3CCNCC3)nc3[nH]ccc23)nc2c1CCC2 | 37%*
Clc1ccccc1/C=C/C=Nc1ccc(N2CCOCC2)cc1 | 38%*
Cc1nc2ccc3nc(NC(=O)c4cccc(Br)c4)sc3c2s1 | i
O=C(C1CC1)N1CCc2cc(Br)cc(S(=O)(=O)NCc3ccc4c(c3)OCO4)c21 | 32%*
O=C(CN1C(=O)/C(=C\c2cccc(Cl)c2)Sc2ccccc21)N1CCCCC1 | 33%*
O=C(c1n[nH]c2c1CCC2)N1CCc2c(c(C(=O)N3CCOCC3)nn2CCCc2ccccc2)C1 | i
COc1ccccc1N1CCN(Cc2cc(I)c(O)c(OC)c2)CC1 | i
CCN1C(=O)N(CCCc2cccnc2)C(=O)C12CCN(Cc1cnc(-c3ccccc3)s1)CC2 | i
Cc1nc2ccccc2c2c1C(=O)N(c1ccccc1)C2=O | i
O=C(Nc1ccc(N2CCCC2)cc1)c1cc(Br)ccc1Cl | 34%*
SMILES | ST2 IL33 inh
CCOC(=O)C1(C/C=C/c2ccccc2)CCCN(C(=O)CCc2scnc2C)C1 (configuration not stated) | i
Clc1ccc2nc(CSc3nnnn3-c3ccccc3)c(Cl)n2c1 | i
Nc1ncc(CN2CCN(c3cccc(C(F)(F)F)n3)CC2)cn1 | i
Cc1cc(C)n(CCCNC(=O)c2nc3ccccc3[nH]c2=O)n1 | i
CSc1ccc(C2SC(NC(C)=O)=NN2C(C)=O)cc1 (configuration not stated) | i
O=C1C=C(Nc2ccc(O)cc2)C(=O)c2ccccc21 | 42%*
COc1ccc(Cn2cnc([N+](=O)[O-])c2)cc1Br | i
COc1ccc(N2CCN(C(=O)c3cc4cc5ccc(OC)cc5nc4s3)CC2)cc1 | i
Cc1nnc(Nc2cccc(C(F)(F)F)c2)[nH]c1=O | i
Oc1oc(-c2ccc(Br)cc2)nc1C=Nc1cc(Cl)ccc1Cl | i
CCCCCn1c(N)c(C#N)c2nc3ccccc3nc21 | i
CC1=CC(=O)C=C(C)C1=NOC(=O)/C=C\c1ccccc1 | 35%*
CCOc1c(Br)cc(C(c2c(C)[nH][nH]c2=O)c2c(C)[nH][nH]c2=O)cc1OC | i
CC(=O)NC[C@H]1O[C@@H](CO)[C@@H](O)[C@H]1N1CCN(c2ccccc2)CC1 | 37%*
Cc1sc2ncnc(N(C)C3CCCCC3)c2c1S(=O)(=O)N1CCC(C)CC1 | i
CC(C)(C)c1ccc(Cn2ncc3ccccc3c2=O)cc1 | i
COc1ccc(CCNC(=O)c2sc3nc(-c4ccc(OC)cc4)ccc3c2N)cc1 | i
COc1ccc(NCC(O)Cn2c(C)c(C)c3ccccc32)cc1 (configuration not stated) | 32%*
Cc1nonc1OCC(C)(COc1nonc1C)Nc1ccc([N+](=O)[O-])cc1[N+](=O)[O-] | 40%*
COc1ccc(N2CCN(CCCNC(=O)c3cccn3-c3nnc(N4CCCCC4)s3)CC2)cc1 | 31%*
Cc1ccc(NC(=O)c2cc3ccccc3o2)c([N+](=O)[O-])c1 | i
O=C(c1ccc(-c2cccc3ccnn23)nc1)N1CCCCC1CCn1cccn1 (configuration not stated) | i
O=C(Nc1nnc(-c2ccccc2Br)s1)c1ccc2c(c1)OCO2 | i
c1ccc2c(c1)CCC2Cc1nc(C2CC2)n[nH]1 (configuration not stated) | i
Cc1ccc(S(=O)(=O)N2CCN(c3ccccc3)CC2)cc1[N+](=O)[O-] | 40%*
CCn1c(=O)c(-c2ccc3ccccc3n2)cc2cc(Br)ccc21 | 36%*
CCc1noc(C)c1C(=O)N1CCCC2(C1)C(=O)N(C)c1ccccc12 (configuration not stated) | i
COc1ccc(OC)c(NC(=O)c2cc3ccccc3o2)c1 | i
CCCNC(=O)CCS(=O)(=O)c1cc(Br)cc2c1N(C(C)=O)CC2 | i
CCOC(=O)c1c(N)n(-c2ccc(OCC)cc2)c2nc3ccccc3nc12 | i

High-throughput results (PubChem)
